Reference: PubChem BioAssay AID2642 (Johns Hopkins Ion Channel Center, 2010)
Out of some 310,000 compounds screened, about 3,900 (1.3%) were called active. This is one part of a sample in which actives are shown more often than they occur.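 How the source made its calls: active means compounds whose thallium flux B-score, printed positive for inhibition, exceeds three library SD while starting fluorescence stays within three; inactive means the rest.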

molecular target: Potassium voltage-gated channel subfamily KQT member 1 (Homo sapiens) (UniProt P51787); assay: inhibitors of human KCNQ1 channel, primary screen, cell-based, thallium flux, high-throughput (AID 2642); conditions: CHO-K1 KCNQ1, FluxOR thallium flux fluorescence, at 10 µM; active compounds read high;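 further: channel opened by potassium depolarization with thallium stimulus after 20 min compound exposure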
Sequence (P51787 whole entry, looked up): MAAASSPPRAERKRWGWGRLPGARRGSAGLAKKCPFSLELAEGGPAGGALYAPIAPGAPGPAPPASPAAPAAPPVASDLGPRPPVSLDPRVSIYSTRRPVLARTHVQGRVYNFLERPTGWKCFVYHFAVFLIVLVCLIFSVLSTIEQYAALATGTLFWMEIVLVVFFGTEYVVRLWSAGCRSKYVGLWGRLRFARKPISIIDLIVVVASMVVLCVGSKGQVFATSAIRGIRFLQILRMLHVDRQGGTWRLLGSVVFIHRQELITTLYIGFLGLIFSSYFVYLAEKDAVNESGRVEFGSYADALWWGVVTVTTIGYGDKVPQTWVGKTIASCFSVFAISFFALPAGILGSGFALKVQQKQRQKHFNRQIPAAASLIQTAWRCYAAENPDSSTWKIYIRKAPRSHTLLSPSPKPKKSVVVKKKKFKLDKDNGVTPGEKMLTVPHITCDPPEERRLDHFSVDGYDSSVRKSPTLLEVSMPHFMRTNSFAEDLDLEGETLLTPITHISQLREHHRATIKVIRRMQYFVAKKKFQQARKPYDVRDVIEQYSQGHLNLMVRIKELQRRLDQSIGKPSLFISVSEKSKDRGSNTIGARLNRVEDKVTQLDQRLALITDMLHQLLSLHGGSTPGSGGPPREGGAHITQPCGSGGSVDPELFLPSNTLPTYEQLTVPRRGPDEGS

SMILES | B-score
Cc1cc(C)cc(NS(=O)(=O)Cc2ccccc2)c1 | inactive
COc1cccc(NC(=O)CN(C)C(=O)CSCc2nc3scc(-c4cccs4)c3c(=O)[nH]2)c1 | inactive
CCN(CC)S(=O)(=O)c1ccc(OC(C)C)c(N)c1 | inactive
CC(=O)c1ccc(NC(=O)C2CCCN2S(=O)(=O)c2cccs2)cc1 (centres undefined) | inactive
CC1(C)CC(N2CCN(C(c3ccccc3)c3ccccc3)CC2)=CC(=[N+]2CCCCC2)C1 | 9 (active)
O=C(Cc1ccsc1)N1CCN(S(=O)(=O)c2cc(C(F)(F)F)cc(C(F)(F)F)c2)CC1 | inactive
COc1ccc(Nc2ncnc3sc(C)cc23)cc1 | inactive
Cc1cccc(NC(=S)Nc2ccc(Cl)c(Cl)c2)c1 | 7 (active)
COc1ccc(CC(NC(C)=O)C(=O)NC2CCN(C(=O)c3ccc(Cl)cc3)CC2)cc1 (centres undefined) | inactive
COc1ccccc1CC(=O)NCCc1c[nH]c2ccccc12 | inactive
COc1ccc(C2CC(=O)n3c(nc4ccccc43)S2)cc1OC (centres undefined) | inactive
NC(=O)c1ccc(NC(=O)COC(=O)C(Cc2ccccc2)NC(=O)c2ccccc2)cc1 (centres undefined) | 6 (active)
COc1cccc(OCCCN2CCCCCC2)c1 | inactive
O=C(CCl)Nc1ccc(Sc2ccc(NC(=O)CCl)cc2)cc1 | inactive
O=[N+]([O-])c1cccc(Nc2c3ccccc3nc3ccccc23)c1 | 8 (active)
COc1ccc(N2CCN(C(=O)c3ccc(N4CCCCS4(=O)=O)cc3)CC2)cc1 | inactive
COc1ccc(/C=C2\CCCC3C2=NN(C(=O)c2scnc2C)C3c2ccc(OC)cc2)cc1 (centres undefined) | 8 (active)
CCCCCCCCCCOC(=O)Cn1c(COc2ccc(C)cc2)[n+](C)c2ccccc21 | inactive
Cc1ccccc1NC(=O)NCC1CCN(Cc2cccc(Cl)c2)CC1 | inactive
C=C(C)CNC(=O)c1ccc(OC2CCN(C(=O)COC)CC2)cc1 | inactive
COc1cccc(CN2CCN(Cc3ccc4cccc(F)c4n3)CC2CCO)c1 (centres undefined) | inactive
CC(C)(C)Oc1ncc(Br)c(OC(C)(C)C)n1 | inactive
COc1cccc2c1OCC(C(=O)NCc1ccc(Cl)cc1Cl)=C2 | inactive
O=[N+]([O-])c1ccc(O)c(/C=N/Nc2ccccc2[N+](=O)[O-])c1 | 9 (active)
O=S(=O)(Nc1ccccc1Br)c1cccs1 | inactive
CCOC(=O)CN(C(=O)COc1nc(C)cc(C)c1C#N)c1ccc(Cl)cc1 | inactive

SMILES | B-score
O=C(O)c1ccccc1-c1ccccc1C(=O)Nc1ccccc1Br | inactive
COc1ccc(CCNS(=O)(=O)c2cccc([N+](=O)[O-])c2)cc1 | inactive
COc1cc(N2C(=O)c3ccccc3C2=O)c(Cl)cc1C(=O)OCC(=O)N1CCOCC1 | inactive
CCc1cccc(NC(=O)C2CCCN(S(=O)(=O)c3ccc4[nH]c(=O)ccc4c3)C2)c1 (centres undefined) | inactive
CC(C)N(C(=O)c1ccc(-c2ccccc2F)cc1)C(C)C | inactive
COc1cc(/C=C(\C#N)c2nc3c(s2)CC(C)CC3)ccc1O (centres undefined) | inactive
Cc1cc(Cl)ccc1OCCCC(=O)Nc1cccc(-n2cnnn2)c1 | inactive
Cc1ccc(SCC(=O)NC(=O)NCc2ccco2)c(C)c1 | inactive
COC(=O)c1ccc(NCC(=O)c2ccccc2)cc1 | inactive
Cc1cccc(OCC(=O)Nc2ccc(NC(=O)c3ccco3)c(C)c2)c1 | inactive
N=c1c2c(-c3ccccc3)c(-c3ccccc3)n(Cc3ccccc3)c2ncn1CCCO | 10 (active)
O=C(Nc1nnc(-c2ccccc2)o1)c1cc(-c2cccs2)nc2ccccc12 | inactive
Cc1cccc(NC(=O)c2ccc([N+](=O)[O-])o2)c1 | inactive
Clc1ccc(C2[C@H]3CN(CC4CCCCC4)[C@H](c4ccccc4)C34CC2(c2cccnc2)C4)cn1 (some centres undefined) | inactive
O=C(CSc1ncn[nH]1)N/N=C/c1ccc(F)cc1 | inactive
O=[N+]([O-])/C(N=Nc1ccccc1)=N\Nc1ccccc1 | inactive
CCc1ccc(CN(C)C(=O)C2CCC(=O)N(Cc3cccc(OC)c3)C2)nc1 (centres undefined) | inactive
Oc1c(Br)cccc1/C=N/Nc1c(F)c(F)c(F)c(F)c1F | 7 (active)
Cc1ccc2nc(Nc3ccccc3)cc(C)c2c1 | inactive
COc1ccc(Nc2ncnc3sc(-c4ccccc4)cc23)c(OC)c1 | 7 (active)
CC(C)CC(=O)N1CCN(Cc2ccccc2Br)CC1 | inactive
COc1ccc(Nc2ncnc3ccc(Br)cc23)c(OC)c1 | inactive
CSC1=N/C(=C\C=C\c2cccs2)C(=O)S1 | inactive
CC(C)c1ccc(NC(=O)NC2CCCCC2)cc1 | inactive
CN1CCN(CC(=O)Nc2cccc([N+](=O)[O-])c2)CC1 | inactive
CCOc1ccc(CCNC(=O)COC(=O)CCS(=O)(=O)c2ccc(C)cc2)cc1OCC | inactive

SMILES | B-score
CC1CCC(N2CC(=O)N(Cc3ccc4c(c3)OCO4)C(c3ccc(F)cc3)C2=O)CC1 (centres undefined) | 6 (active)
O=C(NCc1ccncc1)NC12CC3CC(CC(C3)C1)C2 | inactive
O=C(Cc1cccc2ccccc12)NNC(=O)Nc1ccc(Cl)cc1 | 6 (active)
COC(=O)c1ccccc1NC(=S)NC(=O)c1ccccc1F | inactive
Cn1nccc1CNC(=O)c1ccnn1C | inactive
C=CS(=O)c1sc(Cl)c(N2CCOCC2)c1[N+](=O)[O-] (centres undefined) | 7 (active)
CC1c2nc3ccccc3n2C(CC(=O)NCCCN2CCOCC2)C(=O)N1Cc1ccccc1 (centres undefined) | inactive
C=CCn1c(-c2ccccc2OCC)n[nH]c1=S | 6 (active)
COc1ccc(C)cc1NC(=S)Nc1ccccc1SC | inactive
O=C(COc1ccc(S(=O)(=O)N2CCOCC2)cc1Cl)N1CCOCC1 | inactive
c1ccc(C2=Nc3cccc4cccc(c34)N2)cc1 | inactive
COc1c(N2CCN(C(=S)Nc3ccccc3F)C(C)C2)c(F)cc2c(=O)c(C(=O)O)cn(C3CC3)c12 (centres undefined) | inactive
CCc1ccc(-c2nn(-c3ccccc3)cc2CSC(=N)N)cc1 | 14 (active)
COCc1c(C(=O)OCc2c(C)noc2C)oc2ccccc12 | inactive
COc1ccccc1N(C)S(=O)(=O)c1ccc(Cl)c(C(=O)Nc2ccncc2)c1 | inactive
COc1cccc(/C=N/Nc2ncc(C(F)(F)F)cc2Cl)c1O | inactive
CN(C)S(=O)(=O)c1cccc(NC(=O)COC(=O)C2(c3ccccc3F)CCCC2)c1 | inactive
COc1ccc(S(=O)(=O)NCC(=O)NCc2cc(=O)n(C)c(=O)n2C)cc1F | inactive
O=S(=O)(c1ccccc1)N1CCc2ccccc21 | inactive
O=C(Nc1cccc(Cl)c1)Nc1ccccc1NS(=O)(=O)c1cccs1 | 14 (active)
Cc1ccccc1NC(=O)CNc1ccccc1N1CCCCC1 | inactive
O=C(Nc1nc(-c2ccco2)c(-c2ccco2)s1)c1ccco1 | inactive
O=C(CN1CCN(c2ccccn2)CC1)Nc1ccc(Br)cc1 | inactive
CC(=O)Nc1ccc(N2CCOCC2)c(C(=O)Nc2cccc(C)c2)c1 | inactive
CON(C)S(=O)(=O)c1ccc2c(c1)NC(=O)C1CCCN21 (centres undefined) | inactive
CC1CC(=S)Nc2ccccc2N1Cc1ccccc1 (centres undefined) | inactive

SMILES | B-score
CCn1cnc2scc(-c3ccc(C)c(C)c3)c2c1=O | inactive
Cc1nnc(-c2ccc(Oc3ccc(C)c(C)c3)c([N+](=O)[O-])c2)o1 | inactive
CCC(=O)OCc1c(C(F)(F)F)nn(C)c1Oc1cccc(C(F)(F)F)c1 | inactive
Oc1cccc(/C=N/Nc2ccc(Cl)nn2)c1O | inactive
CCOc1ccc2ccccc2c1/C=N/NC(=O)c1c(C)cc(C)[nH]c1=O | inactive
COc1ccc(CCNC(=O)CCNS(=O)(=O)c2cc(Br)cnc2N)cc1OC | inactive
Cc1nc(NC(=O)C2CCCCC2)sc1C | inactive
COc1ccc(OCCNS(=O)(=O)Cc2ccccc2)cc1 | inactive
COc1ccc(CCNC(=O)C(=O)NCC2OCCN2S(=O)(=O)c2ccc(OC)c(C)c2)cc1 (centres undefined) | inactive
Cc1nc(C(=O)N2CCCC(C(=O)c3ccc(Cl)cc3)C2)cs1 (centres undefined) | inactive
CC(C)(C)C(=O)N(Cc1ccccc1)c1ccccn1 | inactive
Oc1ccc2ccc3cccc[n+]3c2c1 | 30 (active)
CCN(C(=O)COc1ccc(C(=O)c2ccccc2)cc1)c1ccccc1 | inactive
CCOC(=O)c1c(NC(=O)C(C)Sc2c[nH]c3ccccc23)sc2c1CCC2 (centres undefined) | 12 (active)
O=C(Nc1ccc(F)cc1)c1cccnc1N1CCOCC1 | 10 (active)
CCCCNCc1ccc(SC)cc1 | inactive
COc1cccc(C(=O)Nc2nnc(S(=O)(=O)N(C)c3ccccc3)s2)c1 | inactive
CCCc1nnc(SCC(=O)Nc2ccc(C(=O)OCC)cc2)o1 | inactive
CCSc1nsc(NC(=O)Nc2cccc(C(C)=O)c2)n1 | 10 (active)
CCOC(=O)C1CCN(Cc2nnc(-c3cccc(Br)c3)o2)CC1 | inactive
O=C(Nn1c(SCc2ccc([N+](=O)[O-])cc2)nc2ccccc2c1=O)c1ccc(F)cc1 | 9 (active)
CCOc1ccc(NC(=O)CN(C)C(=O)c2c(C)noc2C)cc1OCC | inactive
Cn1nc(-c2ccc(Cl)cc2)c2cc(C(=O)NCc3ccco3)sc21 | 6 (active)
Cc1cccc(CSc2nnc(NC(=O)CSc3nnc(C)s3)s2)c1 | inactive
COC(=O)c1cc(NC(=O)c2ccco2)ccc1N1CCOCC1 | inactive
CC1=C(C)CC(C(=O)NNC(=O)c2ccccc2O)C(C(=O)O)C1 (centres undefined) | inactive
